An excerpt weighted towards active compounds, which were near 2.8% of everything screened.
Fam108B inh – Fam108B inhibition, counter-screen for RBBP9 inhibitors; inhibition, % at 9.51 µM; AID 1947; recombinant Fam108B, FP-Rh probe fluorescence polarization; 0.33% of 300,000 active;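 active = inhibition above the screen mean inhibition plus 3 SD, computed separately per campaign, cut at about 18% in these data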;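 note: inhibitors lower polarization as less probe binds the enzyme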
PME-1 primary – PME-1 (human) inhibition; recombinant PME-1, FP-Rh probe fluorescence polarization; inhibition, % at 5.9 µM; 0.53% of 320,000 active; AID 2130;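 active = inhibition above the campaign mean of all compounds plus 3 SD, cut at about 26% in these data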;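 note: competitive labeling of PME-1 active site by serine hydrolase directed probe; 0% = PME-1 with DMSO and 100% = wells lacking PME-1 enzyme; inhibitors block probe labeling so polarization falls and inhibition rises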
PAFAH1B3 FP inh – PAFAH1B3 (human) inhibition. 0.28% of 340,000 active. inhibition, % at 3.39 µM. recombinant PAFAH1B3, FP-rhodamine probe, fluorescence polarization. Q15102;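 active = inhibition above the screen-wide average of all tested compounds plus 3 SD, cut at about 25% in these data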;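 note: 0% = enzyme with DMSO only and 100% = wells lacking PAFAH1B3 protein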
PAFAH2 inh – inhibitors of human PAFAH2; Q99487; recombinant PAFAH2, FP-rhodamine activity probe, fluorescence polarization; inhibition, % at 3.39 µM; 0.99% of 340,000 active; AID 492956;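 active = inhibition above the mean over all tested compounds plus 3 SD, cut at about 30% in these data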;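 note: inhibitors block probe labeling of enzyme so polarization drops; 0% = enzyme with DMSO and 100% = wells lacking PAFAH2 protein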
pPAFAH inh – pPAFAH (human) enzyme inhibition; AID 463082; Q13093; inhibition, % at 3.39 µM; 1.5% of 330,000 active; recombinant pPAFAH, FP-rhodamine probe fluorescence polarization;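 active = inhibition above the mean inhibition across the screen plus 3 SD, cut at about 25% in these data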;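 note: inhibitors block binding of the rhodamine activity-based probe so polarization drops; 0% = enzyme with DMSO and 100% = wells lacking pPAFAH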
Target sequence (Q13093 whole entry, looked up): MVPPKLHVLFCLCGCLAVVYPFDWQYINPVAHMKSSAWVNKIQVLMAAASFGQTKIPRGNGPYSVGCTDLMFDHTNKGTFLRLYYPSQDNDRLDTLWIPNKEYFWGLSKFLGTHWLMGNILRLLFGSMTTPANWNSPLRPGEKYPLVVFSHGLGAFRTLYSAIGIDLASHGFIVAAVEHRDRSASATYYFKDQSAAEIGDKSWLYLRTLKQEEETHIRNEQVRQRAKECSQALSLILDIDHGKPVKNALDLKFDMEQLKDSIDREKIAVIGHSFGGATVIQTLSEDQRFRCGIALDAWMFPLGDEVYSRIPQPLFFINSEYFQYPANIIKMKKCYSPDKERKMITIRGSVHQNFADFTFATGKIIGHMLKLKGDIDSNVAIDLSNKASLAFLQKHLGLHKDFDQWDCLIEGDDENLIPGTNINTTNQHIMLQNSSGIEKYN
PAFAH1B2 inh – PAFAH1B2 (human) inhibition. P68402. recombinant PAFAH1B2, FP-rhodamine activity probe, fluorescence polarization. inhibition, % at 3.39 µM. 1.2% of 340,000 active. AID 492953;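 active = inhibition above the mean of all tested compounds plus 3 SD, cut at about 24% in these data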;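 note: 0% = enzyme with DMSO and 100% = wells lacking PAFAH1B2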
Target sequence (P68402 whole entry, looked up): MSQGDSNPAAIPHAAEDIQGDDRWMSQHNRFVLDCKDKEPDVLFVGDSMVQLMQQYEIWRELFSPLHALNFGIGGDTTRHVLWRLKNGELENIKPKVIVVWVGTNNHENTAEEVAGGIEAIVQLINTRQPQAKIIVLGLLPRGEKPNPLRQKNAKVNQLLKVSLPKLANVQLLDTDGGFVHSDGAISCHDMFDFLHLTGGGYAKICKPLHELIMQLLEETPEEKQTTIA
Starred values were filed as active, the others as inactive; . = not tested or not shown.

SMILES | Fam108B inh | PME-1 primary | PAFAH1B3 FP inh | PAFAH2 inh | pPAFAH inh | PAFAH1B2 inh
CCCCCCc1cc2cc(S(=O)(=O)c3ccc(F)cc3)c(=O)oc2cc1O | 4 | -3 | 2 | 8 | 14 | 1
COC(=O)CCCC1=CC2=CC(=O)C(C)(OC(=O)c3cnc4ccccc4n3)C(=O)C2=CO1 (centres undefined) | 13 | 25 | . | . | 32* | .
CCCN(C(=O)CSc1cc(-c2ccccc2)c2ccc(OC)cc2n1)C1CCS(=O)(=O)C1 (centres undefined) | 0 | -7 | 6 | -14 | 25* | 0
Cc1cccn2c(=O)c(C=NCc3ccco3)c(Nc3ccc(SC(F)F)cc3)nc12 | -1 | -1 | -1 | -5 | 34* | 2
Cc1ccc(C)c(/C=C/C(=O)c2ccccc(=O)c2O)c1 | 0 | 3 | 6 | 12 | 20 | -4
CC(=O)c1cccc(NC(=O)C(=O)Nc2cccc3ccccc23)c1 | 2 | 1 | 6 | -5 | 0 | -2
Cc1ccsc1C(=O)OCc1nc2ccsc2c(=O)[nH]1 | 1 | 0 | 5 | -1 | 6 | 1
CC(NS(=O)(=O)c1ccc2c(c1)OCCO2)c1ccccc1 (centres undefined) | -1 | 3 | 6 | 6 | 8 | 27*
O=C(c1ccc(Cl)cc1)c1oc2ccccc2c1CS(=O)(=O)c1ccccc1 | -2 | 0 | 6 | -2 | 2 | 8
CCOC(=O)c1ccc(N2CCN(c3ccccc3F)CC2)c(NC(=O)Nc2ccccc2)c1 | -1 | -17 | -43 | -36 | -4 | -21
Cc1cccc(N2CCN(C(=O)n3ccnc3)CC2)c1C | 3 | -6 | 14 | 7 | 33* | -1
O=C1CS/C(=N\C(=O)N2c3ccccc3Sc3ccccc32)N1 | 4 | -7 | -1 | -5 | 26* | 25*
COC/C=C/C1=CC2=CC(=O)C(C)(OC(=O)c3cnc4ccccc4n3)C(=O)C2=CN1CCc1ccccn1 (centres undefined) | 7 | 2 | . | . | 25* | .
O=C(O)c1cc(-c2cccc(Cl)c2)nc2nc(N3CCCCC3)sc12 | -17 | -24 | 27* | 12 | 0 | 82*
O=C(NCc1ccco1)c1cccc2c1C(=O)c1ccc(N3CCC(Cc4ccccc4)CC3)cc1S2(=O)=O | . | . | -15 | -13 | 33* | -22
O=C(NCC1CCCO1)c1cccc(S(=O)(=O)Nc2ccc(SC(F)F)cc2)c1 (centres undefined) | . | 5 | 5 | 5 | 34* | -2
C[C@]12CC[C@H](O)C[C@@H]1CC[C@@H]1[C@@H]2CC[C@@]2(C)[C@H]1CCC(=O)[C@]21CCCO1 | . | . | 1 | -1 | 1 | 2
CN(C)S(=O)(=O)c1ccc(C(=O)OCc2nnc(-c3ccccc3)o2)cc1 | -5 | 0 | 3 | 4 | 0 | 4
Cc1ccnc(N2CCC(C(=O)Nc3ccc(Oc4ccccc4)cc3)CC2)n1 | 3 | -4 | 7 | 3 | 2 | 0
COc1cccc(CN(C)CC(=O)Nc2cccc3ccccc23)c1 | -4 | 0 | 5 | -2 | 0 | -3
CCC1CCc2sc(C(=O)NC3CCN(Cc4ccccc4)CC3)cc2C1 (centres undefined) | 0 | 5 | 3 | 5 | 12 | -2
COc1ccc(-c2sc3ccc(N4CCOCC4)cc3c2C#Cc2ccsc2)cc1 | . | . | -2 | 4 | 28* | -1
O=C(Nc1ccc(C(F)(F)F)cc1)N1CCN(c2ccnc3cc(Cl)ccc23)CC1 | -24 | -27 | . | . | -2 | .
O=C(CSCc1ccc(Br)cc1)NCc1ccccn1 | 1 | 0 | 0 | 4 | 3 | 13
O=C(COC(=O)CCC(=O)c1cccs1)NCCc1ccccc1 | . | . | 5 | 9 | 3 | 2
SMILES | Fam108B inh | PME-1 primary | PAFAH1B3 FP inh | PAFAH2 inh | pPAFAH inh | PAFAH1B2 inh
COc1ccccc1NS(=O)(=O)c1ccc(O)c(C(=O)OCC(=O)Nc2ccccc2F)c1 | 1 | 0 | 7 | 34* | 3 | 7
COc1ccc(C(=O)COC(=O)Cn2cnc3ccccc3c2=O)c(OC)c1 | 1 | 1 | 0 | 2 | 3 | -3
O=C(CNC(=O)c1ccccc1)N/N=C/c1cc(Br)ccc1O | 2 | 0 | 10 | 4 | 9 | 27*
Cc1cc(C)cc(N(CC(=O)Nc2ccc(C(F)(F)F)cc2)S(=O)(=O)c2c(C)[nH]c(=O)[nH]c2=O)c1 | -2 | -6 | -1 | 0 | 28* | 3
COc1cc(-c2cc(=O)c3c(O)c(OC)c(OC)c(O)c3o2)ccc1O | 5 | 6 | 25 | 7 | 26* | 6
Cc1cc(C(=O)NCc2cccs2)ccc1[N+](=O)[O-] | 1 | -3 | -4 | 2 | 5 | 5
O=C(CN1CCN(Cc2ccccc2Cl)CC1)N/N=C/c1ccccn1 | 0 | -4 | -6 | 8 | 1 | 4
Cc1ccc(Oc2ccc(OCC(=O)OC3CCS(=O)(=O)C3)cc2)cc1 (centres undefined) | -2 | -5 | . | . | 31* | .
COc1ccc(C=NNc2ccc([N+](=O)[O-])cc2S(=O)(=O)Nc2ccccc2C(=O)O)cc1OC | . | . | 14 | 11 | 33* | 1
O=C(O)c1ccc(/C=N/Nc2ccc(Cl)nn2)cc1 | -2 | -6 | -1 | 11 | -2 | 8
CCOc1ccc(NC(=O)COC(=O)c2ccc3ncsc3c2)cc1OCC | . | . | 2 | -1 | . | -4
COC(=O)C(Cc1ccccc1)NC(=O)CCC(=O)NC(C)CCc1ccccc1 (centres undefined) | -3 | 2 | 2 | -5 | 1 | 27*
COCCN(CC(=O)Nc1cccc(S(=O)(=O)N2CCCC2)c1)Cc1nc2ccccc2c(=O)[nH]1 | . | . | -1 | -6 | . | -4
O=C(O)c1ccccc1C1=Nc2ccc(O)cc2Oc2cc(O)ccc21 | 18 | 17 | 8 | -73 | 28* | 9
O=C(COC(=O)CC1CC2CCC1C2)Nc1ccccc1Cl (centres undefined) | . | . | 6 | 45* | 28* | 0
CC(C)(C)NC(=O)C1CCN(S(=O)(=O)c2ccc(Br)cc2)CC1 | 2 | 3 | 10 | -2 | 1 | 29*
Cn1cnnc1SCc1ccc(-c2ccc(Br)cc2)o1 | -5 | -2 | 9 | 3 | 26* | 4
Cc1ccc(S(=O)(=O)N2[C@@H](c3ccc(C(C)(C)C)cc3)C(C(=O)O)=CC[C@H]2c2ccc(C(C)C)cc2)cc1 | . | . | 2 | 2 | 11 | 83*
O=C(Nc1ccccc1C(=O)Nc1ccccn1)c1cc(F)c(F)cc1Cl | . | . | -6 | -2 | . | -2
COc1ccc(C(=O)NC(=O)CSc2n[nH]c(N)n2)cc1 | . | . | 6 | 2 | -1 | 7
CC(NC(C)c1ccccc1Cl)C(=O)Nc1cccc(S(=O)(=O)N2CCCCC2)c1 (centres undefined) | . | 5 | 8 | 0 | 4 | 6
O=C(NCCc1ccc(Cl)cc1)C1CCC(=O)N1C1CCCC1 (centres undefined) | 2 | -6 | 5 | 3 | -2 | 56*
Cc1cc(C)n(-c2ccc(C(=O)OCC(=O)Nc3ccc(S(=O)(=O)N4CCOCC4)cc3)cc2)n1 | -1 | 0 | 5 | -7 | 7 | 2
CCCCCCN(C(=O)CCCCCN1C(=O)NC(c2ccc(-c3ccccc3)cc2)C(C(=O)OCc2ccccc2)=C1C)C(C)C(=O)NCCCC (centres undefined) | -12 | -5 | . | . | 28* | .
